# Test results reported in the supplement of paper PMC8728848.
# The full list was thinned out, with the strongest signals kept by preference.
# Experiments:
# Experiment in all cases: glycan array binding signal (z-score within array); higher = stronger binding
# Settings in all cases: glycan notation: IUPAC condensed, linker removed
# [1] = biological target: Fuc(a1-2)Gal(b1-3)GalNAc(b1-3)Gal
# In short: (§1)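 Glycan array data came from 3228 arrays in the Consortium for Functional Glycomics database, and only arrays with an available protein sequence were kept. Glycan names were put into IUPAC-condensed notation, and columns mapping to the same glycan were averaged. The binding signal is a within-array Z-score, averaged across arrays of one protein sequence run at different concentrations or buffers and across linkers. A negative Z-score can be read as non-binding.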
# [2] = biological target: Fuc(a1-2)Gal(b1-3)GalNAc(b1-3)Gal(a1-4)Gal(b1-4)Glc
# In short: as §1
# [3] = biological target: Fuc(a1-2)Gal(b1-3)GlcNAc(b1-3)[Gal(b1-4)GlcNAc(b1-6)]Gal(b1-4)Glc
# In short: as §1
# [4] = biological target: Fuc(a1-2)Gal(b1-4)[Fuc(a1-3)]GlcNAc(b1-3)GalNAc
# In short: as §1
# [5] = biological target: Fuc(a1-2)[Gal(a1-3)]Gal(b1-4)GlcNAc(b1-2)Man(a1-3)[Fuc(a1-2)[Gal(a1-3)]Gal(b1-4)GlcNAc(b1-2)Man(a1-6)]Man(b1-4)GlcNAc(b1-4)[Fuc(a1-6)]GlcNAc
# In short: as §1
# [6] = biological target: Fuc(a1-2)[GalNAc(a1-3)]Gal(b1-4)[Fuc(a1-3)]GlcNAc
# In short: as §1
# [7] = biological target: Fuc(a1-3)[Gal(b1-4)]GlcNAc(b1-2)Man(a1-3)[Fuc(a1-3)[Gal(b1-4)]GlcNAc(b1-2)Man(a1-6)]Man(b1-4)GlcNAc(b1-4)[Fuc(a1-6)]GlcNAc
# In short: as §1
# [8] = biological target: Fuc(a1-3)[Gal(b1-4)]GlcNAc(b1-3)Gal(b1-3)[Fuc(a1-4)]GlcNAc
# In short: as §1
# [9] = biological target: Fuc(a1-3)[Gal(b1-4)]GlcNAc6S
# In short: as §1
# Gal(a1-2)Gal = biological target: Gal(a1-2)Gal
# In short: as §1
# Gal(a1-3)Gal(b1-3)GlcNAc = biological target: Gal(a1-3)Gal(b1-3)GlcNAc
# In short: as §1
# [10] = biological target: Gal(a1-3)Gal(b1-3)GlcNAc(b1-3)GalNAc
# In short: as §1
# [11] = biological target: Gal(a1-3)Gal(b1-4)GlcNAc(b1-6)GalNAc
# In short: as §1
# Gal(b1-2)Gal = biological target: Gal(b1-2)Gal
# In short: as §1
# [12] = biological target: Gal(b1-3)GalNAc(a1-3)[Fuc(a1-2)]Gal(b1-4)Glc
# In short: as §1
# [13] = biological target: Gal(b1-3)GalNAc(b1-3)Gal(a1-4)Gal(b1-4)Glc
# In short: as §1
# [14] = biological target: Gal(b1-3)GlcNAc(b1-6)[Gal(b1-3)]GalNAc
# In short: as §1
# [15] = biological target: Gal(b1-3)[Neu5Ac(a2-6)]GalNAc
# In short: as §1
# Gal(b1-4)GlcNAc(b1-2)Man = biological target: Gal(b1-4)GlcNAc(b1-2)Man
# In short: as §1
# [16] = biological target: Gal(b1-4)GlcNAc(b1-3)Gal(b1-4)GlcNAc(b1-2)Man(a1-3)[Gal(b1-4)GlcNAc(b1-3)Gal(b1-4)GlcNAc(b1-2)Man(a1-6)]Man(b1-4)GlcNAc(b1-4)GlcNAc
# In short: as §1
# [17] = biological target: Gal(b1-4)GlcNAc(b1-3)Gal(b1-4)GlcNAc(b1-3)Gal(b1-4)GlcNAc(b1-2)Man(a1-3)[Gal(b1-4)GlcNAc(b1-3)Gal(b1-4)GlcNAc(b1-3)Gal(b1-4)GlcNAc(b1-2)Man(a1-6)]Man(b1-4)GlcNAc(b1-4)GlcNAc
# In short: as §1
# [18] = biological target: Gal(b1-4)GlcNAc(b1-3)Gal(b1-4)GlcNAc(b1-3)Gal(b1-4)GlcNAc(b1-3)Gal(b1-4)GlcNAc(b1-3)Gal(b1-4)GlcNAc(b1-2)Man(a1-3)[Gal(b1-4)GlcNAc(b1-3)Gal(b1-4)GlcNAc(b1-3)Gal(b1-4)GlcNAc(b1-3)Gal(b1-4)GlcNAc(b1-3)Gal(b1-4)GlcNAc(b1-2)Man(a1-6)]Man(b1-4)GlcNAc(b1-4)[Fuc(a1-6)]GlcNAc
# In short: as §1
# [19] = biological target: Gal(b1-4)GlcNAc(b1-3)Gal(b1-4)GlcNAc(b1-3)[Gal(b1-4)GlcNAc(b1-3)Gal(b1-4)GlcNAc(b1-6)]GalNAc
# In short: as §1
# [20] = biological target: Gal(b1-4)GlcNAc(b1-3)Gal(b1-4)GlcNAc(b1-6)[Gal(b1-3)]GalNAc
# In short: as §1
# GalNAc(b1-4)GlcNAc = biological target: GalNAc(b1-4)GlcNAc
# In short: as §1
# GalNAc3S(b1-4)GlcNAc = biological target: GalNAc3S(b1-4)GlcNAc
# In short: as §1
# Glc(a1-4)Glc = biological target: Glc(a1-4)Glc
# In short: as §1
# GlcA(b1-6)Gal = biological target: GlcA(b1-6)Gal
# In short: as §1
# [21] = biological target: GlcNAc(a1-4)Gal(b1-3)GlcNAc
# In short: as §1
# [22] = biological target: GlcNAc(a1-4)Gal(b1-4)GalNAc
# In short: as §1
# [23] = biological target: GlcNAc(a1-6)Gal(b1-4)GlcNAc
# In short: as §1
# [24] = biological target: GlcNAc(b1-2)Man(a1-3)[GlcNAc(b1-2)Man(a1-6)]Man(b1-4)GlcNAc(b1-4)GlcNAc
# In short: as §1
# [25] = biological target: GlcNAc(b1-3)Gal(b1-4)GlcNAc(b1-3)Gal(b1-4)GlcNAc(b1-2)Man(a1-3)[GlcNAc(b1-3)Gal(b1-4)GlcNAc(b1-3)Gal(b1-4)GlcNAc(b1-2)Man(a1-6)]Man(b1-4)GlcNAc(b1-4)GlcNAc
# In short: as §1
# [26] = biological target: GlcNAc(b1-3)Gal(b1-4)GlcNAc(b1-6)[GlcNAc(b1-3)Gal(b1-3)]GalNAc
# In short: as §1
# [27] = biological target: GlcNAc(b1-3)Gal(b1-4)GlcNAc(b1-6)[GlcNAc(b1-3)]Gal(b1-4)GlcNAc
# In short: as §1
# GlcNAc(b1-3)Man = biological target: GlcNAc(b1-3)Man
# In short: as §1
# Kdn(a2-3)Gal(b1-3)GlcNAc = biological target: Kdn(a2-3)Gal(b1-3)GlcNAc
# In short: as §1
# [28] = biological target: Man(a1-3)[Man(a1-6)]Man(a1-6)[Man(a1-3)]Man
# In short: as §1
# [29] = biological target: Man(a1-3)[Man(a1-6)]Man(b1-4)GlcNAc(b1-4)GlcNAc
# In short: as §1
# Man(b1-4)GlcNAc = biological target: Man(b1-4)GlcNAc
# In short: as §1
# Neu5Ac(a2-3)Gal = biological target: Neu5Ac(a2-3)Gal
# In short: as §1
# [30] = biological target: Neu5Ac(a2-3)Gal(b1-3)GlcNAc6S
# In short: as §1
# [31] = biological target: Neu5Ac(a2-3)Gal(b1-4)GlcNAc(b1-2)Man
# In short: as §1
# [32] = biological target: Neu5Ac(a2-3)Gal(b1-4)GlcNAc(b1-3)Gal(b1-3)GlcNAc
# In short: as §1
# [33] = biological target: Neu5Ac(a2-3)Gal(b1-4)GlcNAc(b1-3)Gal(b1-4)GlcNAc(b1-2)Man(a1-3)[Neu5Ac(a2-3)Gal(b1-4)GlcNAc(b1-3)Gal(b1-4)GlcNAc(b1-2)Man(a1-6)]Man(b1-4)GlcNAc(b1-4)GlcNAc
# In short: as §1
# [34] = biological target: Neu5Ac(a2-3)Gal(b1-4)GlcNAc(b1-3)Gal(b1-4)GlcNAc(b1-3)Gal(b1-4)GlcNAc(b1-2)Man(a1-3)[Neu5Ac(a2-3)Gal(b1-4)GlcNAc(b1-3)Gal(b1-4)GlcNAc(b1-3)Gal(b1-4)GlcNAc(b1-2)Man(a1-6)]GalNAc
# In short: as §1
# Neu5Ac(a2-6)Gal(b1-4)Glc = biological target: Neu5Ac(a2-6)Gal(b1-4)Glc
# In short: as §1
# [35] = biological target: Neu5Ac(a2-6)Gal(b1-4)GlcNAc
# In short: as §1
# [36] = biological target: Neu5Ac(a2-6)Gal(b1-4)GlcNAc(b1-2)Man(a1-6)[Gal(b1-4)GlcNAc(b1-2)Man(a1-3)]Man(b1-4)GlcNAc(b1-4)GlcNAc
# In short: as §1
# [37] = biological target: Neu5Ac(a2-6)Gal(b1-4)GlcNAc(b1-3)Gal(b1-4)GlcNAc(b1-3)Gal(b1-4)GlcNAc(b1-2)Man(a1-3)[Neu5Ac(a2-6)Gal(b1-4)GlcNAc(b1-3)Gal(b1-4)GlcNAc(b1-3)Gal(b1-4)GlcNAc(b1-2)Man(a1-6)]GalNAc
# In short: as §1
# [38] = biological target: Neu5Gc(b2-6)Gal(b1-4)GlcNAc
# In short: as §1
binder,measurement,setting,value
Pbx1CASH domain (Cryptococcus neoformans) (protein) MDETKPLWGNPRADGISLACKDSIVERNVVYDATDGAIVLFGSAGSTVKNNHVYARTRVILGGINLVDYEPWDGDYTNVKVHHNHLYALGRYFKVGIVIGPASWSDDTESVVHSASVTDNEFSGGYWGYGIVVASAKNFEVLRNKVIWDGEQGVARFSGVPGS,glycan array binding signal (z-score),[1],1.37
same,glycan array binding signal (z-score),[2],0.581
same,glycan array binding signal (z-score),[3],0.324
same,glycan array binding signal (z-score),[4],2.39
same,glycan array binding signal (z-score),[5],-0.277
same,glycan array binding signal (z-score),[6],-0.042
same,glycan array binding signal (z-score),[7],-0.469
same,glycan array binding signal (z-score),[8],0.08
same,glycan array binding signal (z-score),[9],0.01
same,glycan array binding signal (z-score),Gal(a1-2)Gal,-0.625
same,glycan array binding signal (z-score),Gal(a1-3)Gal(b1-3)GlcNAc,-0.681
same,glycan array binding signal (z-score),[10],-0.095
same,glycan array binding signal (z-score),[11],-0.006
same,glycan array binding signal (z-score),Gal(b1-2)Gal,-0.215
same,glycan array binding signal (z-score),[12],0.601
same,glycan array binding signal (z-score),[13],0.926
same,glycan array binding signal (z-score),[14],1.3
same,glycan array binding signal (z-score),[15],-0.674
same,glycan array binding signal (z-score),Gal(b1-4)GlcNAc(b1-2)Man,0.337
same,glycan array binding signal (z-score),[16],5.46
same,glycan array binding signal (z-score),[17],3.17
same,glycan array binding signal (z-score),[18],-0.419
same,glycan array binding signal (z-score),[19],4.67
same,glycan array binding signal (z-score),[20],2.73
same,glycan array binding signal (z-score),GalNAc(b1-4)GlcNAc,-0.736
same,glycan array binding signal (z-score),GalNAc3S(b1-4)GlcNAc,-0.852
same,glycan array binding signal (z-score),Glc(a1-4)Glc,-0.667
same,glycan array binding signal (z-score),GlcA(b1-6)Gal,-0.6
same,glycan array binding signal (z-score),[21],-0.187
same,glycan array binding signal (z-score),[22],0.311
same,glycan array binding signal (z-score),[23],-0.894
same,glycan array binding signal (z-score),[24],0.233
same,glycan array binding signal (z-score),[25],4.67
same,glycan array binding signal (z-score),[26],0.647
same,glycan array binding signal (z-score),[27],1.15
same,glycan array binding signal (z-score),GlcNAc(b1-3)Man,0.12
same,glycan array binding signal (z-score),Kdn(a2-3)Gal(b1-3)GlcNAc,-0.869
same,glycan array binding signal (z-score),[28],-0.5
same,glycan array binding signal (z-score),[29],0.022
same,glycan array binding signal (z-score),Man(b1-4)GlcNAc,-0.348
same,glycan array binding signal (z-score),Neu5Ac(a2-3)Gal,-0.64
same,glycan array binding signal (z-score),[30],0.698
same,glycan array binding signal (z-score),[31],2.55
same,glycan array binding signal (z-score),[32],-0.104
same,glycan array binding signal (z-score),[33],2.42
same,glycan array binding signal (z-score),[34],3.29
same,glycan array binding signal (z-score),Neu5Ac(a2-6)Gal(b1-4)Glc,-0.412
same,glycan array binding signal (z-score),[35],-0.348
same,glycan array binding signal (z-score),[36],-0.843
same,glycan array binding signal (z-score),[37],3.13
same,glycan array binding signal (z-score),[38],2.35
